A selection: hits, their analogues and other compounds. The true share with any hit is near 2.9%.
EP2 modulator = EP2 receptor (human) modulation. AID 940. EP2-expressing cells, cAMP HTRF FRET, PGE2 co-stimulation. induction, % at 25 µM. P43116. 0.83% of 260,000 active;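 active = compounds whose cAMP rise, as percent of the full-agonist control response, exceeds 60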;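 note: rat C6 glioma line stably carrying human EP2 under a CMV promoter; the protocol text gives 20 µM as final concentration; 100% = response of wells given 1 µM PGE2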
RAM network inh = inhibitors of the yeast RAM network; inhibition, % at 50 µM; 1.8% of 190,000 active; AID 868; S. cerevisiae dse1pr::URA3 reporter, 5-FOA growth OD615, 2 d; analog-sensitive cbk1-as2 kinase mutant strain;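 active = inhibition above a set limit, 3 SD over mean compound inhibition, cut at about 8.4% in these data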;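 note: 0% = DMSO-only wells with no growth and 100% = 10 µM 1-NA-PP1 full growth; inhibition rescues growth on 5-FOA so higher OD means more RAM inhibition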
PG9 binder = binds the HIV-1 gp120 antibody PG9 | TR-FRET gp120-PG9 antibody binding | inhibition, % at 6.7 µM | 0.43% of 360,000 active | AID 624416; in the data active = inhibition above about 8.5%
EP2 antag = blocks the human prostaglandin E2 receptor EP2; AID 1422; 0.52% of 260,000 active; P43116; C6 glioma cells expressing human EP2, cAMP TR-FRET; cells stimulated with saturating PGE2; inhibition, % at 25 µM;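 active = percent inhibition above 40 after rounding to a whole number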;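 note: rat C6 glioma host cells with rolipram phosphodiesterase inhibitor present; the protocol text gives 20 µM as final concentration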
SKN-1 inh = inhibitors of C. elegans SKN-1 | C. elegans VP596 Pgst-4::GFP/RFP ratio, acrylamide-induced, 24 h | inhibition, % at 21.8 µM | 0.49% of 360,000 active | AID 624304;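 active = interference check ratio from 0.5 to 1.5 plus GFP to RFP signal ratio inhibition reaching or exceeding a fixed threshold, cut at about 30% in these data, passing the limit was not always enough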
NR1D1 modulator = modulators of human Rev-erb alpha DNA binding; P20393; Rev-erbα–FITC-DNA binding, fluorescence polarization, 90 min; activity, % at 10 µM; 0.79% of 370,000 active;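 active = activity above about 14%, limit read from the data; passing the limit was not always enough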;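 note: 0% = DMSO wells with 35 nM protein and 100% = DMSO wells with 750 nM protein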
Target sequence (P20393 whole entry, looked up): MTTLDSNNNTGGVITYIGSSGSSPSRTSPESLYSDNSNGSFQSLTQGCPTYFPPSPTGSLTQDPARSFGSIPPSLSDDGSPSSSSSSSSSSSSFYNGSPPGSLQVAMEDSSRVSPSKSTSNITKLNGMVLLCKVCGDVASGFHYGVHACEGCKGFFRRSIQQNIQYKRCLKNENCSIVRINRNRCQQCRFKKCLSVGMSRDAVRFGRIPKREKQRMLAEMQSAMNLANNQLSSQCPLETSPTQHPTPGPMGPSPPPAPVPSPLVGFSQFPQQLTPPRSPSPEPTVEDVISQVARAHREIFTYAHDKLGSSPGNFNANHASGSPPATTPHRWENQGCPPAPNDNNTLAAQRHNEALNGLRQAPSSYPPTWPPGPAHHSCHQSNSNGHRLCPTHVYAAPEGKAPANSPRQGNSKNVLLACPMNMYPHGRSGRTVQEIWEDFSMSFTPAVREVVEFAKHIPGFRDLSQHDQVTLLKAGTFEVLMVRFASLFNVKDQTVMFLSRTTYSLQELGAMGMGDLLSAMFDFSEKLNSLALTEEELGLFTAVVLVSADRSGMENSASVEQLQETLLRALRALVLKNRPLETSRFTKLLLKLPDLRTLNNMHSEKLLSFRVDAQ
The depositor's hits bear a star; · = no result given; ! = not confirmed by another sample.

SMILES	EP2 modulator	RAM network inh	PG9 binder	EP2 antag	SKN-1 inh	NR1D1 modulator
O=P(Nc1cccc(F)c1)(Oc1ccccc1F)Oc1ccccc1F	54.4	·	-1.4	5.9	3.5	0.3
COC(=O)C12OCC34C(CC5C(C)=C(O)C(=O)CC5(C)C3C(O)C1O)OC(=O)C(OC(=O)/C=C(\C)C(C)C)C24 (stereo not drawn)	·	·	-0.8	·	56.5*	5.5
C[C@]12CC[C@H](O)C[C@@H]1CC[C@H]1[C@H]2CC[C@@]2(C)[C@H](C3=CC(=O)OC3)[C@H](O)C[C@]12O	4.2	·	·	43.0*	·	·
CN(C)c1ccc(/C=C/C=C/c2sc3ccccc3[n+]2C)cc1	-77.1	·	-125.8	46.0*	84.0	-5.7
O=c1c2ccccc2nc(SCC2CCCCO2)n1-c1ccccc1 (stereo not drawn)	63.8*	1.4	-0.9	7.1	3.5	-3.5
Cc1c(C(c2ccc(Br)cc2)c2c(O)c3ccccc3oc2=O)c(=O)n(-c2ccccc2)n1C (stereo not drawn)	23.9	10.3*	0.0	3.2	7.0	9.8
CCC(=O)c1cn(Cc2ccccc2F)c2ccccc12	50.2	·	·	7.5	·	·
COc1cc2c(cc1OC)[C@@]13CCN4C=C5CCO[C@H]6CC(=O)N2[C@H]1[C@H]6[C@H]5C[C@H]43	-8.8	·	·	53.3*	·	·
C[C@@H]1O[C@H](O[C@H]2C[C@@H](O)[C@]3(CO)[C@@H]4[C@@H](O)C[C@]5(C)[C@@H](C6=CC(=O)OC6)CC[C@@]5(O)[C@H]4CC[C@@]3(O)C2)[C@@H](O)[C@H](O)[C@H]1O	14.3	·	·	42.5*	·	·
Cn1ccnc1C1(O)CC2CCC(C1)N2CC(=O)N1CCCc2ccccc21 (stereo not drawn)	-7.1	·	·	·	·	·
O=S(=O)(O)/C(=C\c1ccccc1)c1ccccc1 (tested in a mixture with another compound)	26.1	·	·	46.0*	·	·
CC(=O)O/C(=C1\C[C@@H]2[C@H]3CC=C4C[C@@H](OC(C)=O)CC[C@]4(C)[C@@H]3CC[C@@]2(C)C1=O)C(F)(F)F	39.4	·	·	47.0*	·	·
COc1ccccc1CN(CCN(C)C)C(=O)Cc1ccc2c(c1)OCCO2	-2.2	·	·	4.5	·	·
CCN(CC)C(=O)CN1CC=C(c2ccc(C)o2)CC1	-11.0	·	·	·	·	·
CC(C)c1ccc(N2C(=O)NC(=O)/C(=C\C=C\c3ccco3)C2=O)cc1	-75.5	6.4	-1.7	100.2*	·	-5.5
Cc1ccc(/C=C2\C(=O)NC(=S)N(c3ccccc3F)C2=O)s1	-8.6	1.5	-1.3	17.6	19.5	-1.7
CCn1cc(CN2C3CCC2CC(O)(c2ccccc2F)C3)cn1 (stereo not drawn)	-4.0	·	·	3.6	·	·
CC(=O)OC1CC[C@@]2(C)C(CCC3C2CC[C@]2(C)C(C4=CC(=O)OC4)C(OC(C)=O)CC32O)C1 (stereo partly drawn)	-3.6	·	·	10.1	·	·
CCN1C(=O)/C(=C/c2ccc(N(CC)CC)cc2OC)C(=O)NC1=S	-90.6	8.1	-14.9	16.5	44.8*	-6.3
CC[n+]1c(/C=C/N(C)c2ccccc2)sc2ccc(Cl)cc21	-27.2	0.9	2.6	5.0	47.9	-4.1
Cc1ccccc1N1C(=O)NC(=O)/C(=C\c2ccc3c(c2)CCCN3Cc2ccccc2)C1=O	-13.8	4.8	-0.8	6.0	14.4	-3.9
CN(C)CCN(Cc1ccc(F)cc1)C(=O)Cc1n[nH]c(=O)c2ccccc12	-25.6	·	·	2.6	·	·
O=C1NC(=S)NC(=O)C1=Cc1ccc2c(c1)CCN2CCCCl	-20.5	·	·	6.5	38.0*	·
Cc1ccc(/C=C2\C(=O)NC(=S)N(c3ccc(F)cc3)C2=O)o1	·	·	2.0	·	2.9	0.7
COc1cc2c(cc1OC)C13CCN4CC5=CCOC6CC(=O)N2C1C6C5CC43 (stereo not drawn) (tested in a mixture with another compound)	7.9	·	-2.5	9.7	14.1	1.5
SMILES	EP2 modulator	RAM network inh	PG9 binder	EP2 antag	SKN-1 inh	NR1D1 modulator
Cc1ccc(OCC(=O)Nc2ccc(Cl)cc2C(=O)c2ccccc2)cc1	34.0	9.4*	2.2	4.8	5.4	-5.5
O=P(Nc1ccccc1)(Nc1ccccc1)Oc1ccc(Cl)cc1	-19.6	5.3	·	·	2.6	5.0
CCCCCCOC(=O)c1ccccc1N	63.9*	0.7	0.5	7.8	13.8	0.4
Nc1c2c(nc3ccccc13)CCCCC2 (tested in a mixture with another compound)	-4.6	·	·	12.6	·	·
Cc1ccc(S(=O)(=O)N[C@@H](CCCCN)C(=O)CCl)cc1	66.5*	·	-0.3	17.1	6.7	5.3
NC(=O)c1c([N+](=O)[O-])no[n+]1[O-]	-102.4	·	·	119.2*	·	·
O=C(O)CN1CCN(CC(=O)O)CC(=O)[O][Hg][O]C(=O)C1	-25.4	·	·	103.4*	·	·
O=C(O)C[C@H]1OCC=C2CN3CC[C@]45C6=CC(=O)C(=O)C([N+](=O)[O-])=C6N[C@H]4[C@H]1[C@H]2C[C@H]35	-8.8	·	·	41.4*	·	·
O=C(CN1C2CCC1CC(O)(c1ccccn1)C2)NC1CC1 (stereo not drawn)	-17.6	·	·	·	·	·
O=C1NC(=O)N(c2ccccc2)C(=O)/C1=C/c1ccc(Sc2ccccc2)o1	-2.5	7.8	·	41.5*	9.5	·
CC(=O)N(C1=NCCCS1)c1ccc(F)cc1	7.2	1.4	-1.7	2.7	39.3*	0.4
CN1C(=O)C(=Cc2ccc(SC3CCCCC3)o2)C(=O)N(C)C1=O	-41.0	4.4	-2.2	21.4	24.1	-4.3
CC1OC(OC2CC(O)C3(CO)C4C(O)CC5(C)C(C6=CC(=O)OC6)CCC5(O)C4CCC3(O)C2)C(O)C(O)C1O (stereo not drawn)	·	·	-0.3	·	-13.8	7.7
C[As+](C)(c1ccc(Br)c([N+](=O)[O-])c1)c1ccc(Br)c([N+](=O)[O-])c1.O=[N+]([O-])O	19.5	·	·	44.2*	·	·
CC1(C)CCC(C)(C)c2c1ccc(O)c2Cc1c(O)ccc2c1C(C)(C)CCC2(C)C	23.3	·	·	45.2*	·	·
Cn1nc(CC(=O)N2CCCCC2CN2CCCC2)c2ccccc2c1=O (stereo not drawn)	-33.3	·	·	5.7	·	·
O=C(O)c1cc[c]([Hg][Cl])cc1	7.3	·	·	4.2	45.2*	·
CC[C@]1(OC(=O)CN)C(=O)OCc2c1cc1n(c2=O)Cc2cc3ccccc3nc2-1	22.1	·	·	40.7*	·	·
CC(C)(C)c1nc(N2CCOCC2)c2nnn(Cc3ccccc3Cl)c2n1	51.5	·	·	5.0	·	·
COc1nc(C)c(CC(=O)N(CCN(C)C)C2CCN(C)CC2)c(OC)n1	2.8	·	·	2.6	·	·
CCOC(=O)c1ccc2[nH]c(-c3ccc(S(=O)(=O)F)cc3)cc(=O)c2c1	-13.0	·	-1.4	50.6*!	3.7	1.4
ClCC[N+]12CC[N+](CCCl)(CC1)C2 (tested in a mixture with another compound)	12.6	·	·	45.6*	·	·
CCc1cccc2c(CC(=O)N(CCN(C)C)C3CCN(C)CC3)c(C)[nH]c12	-49.0	·	·	5.9	·	·
C[n+]1c(-c2ccccc2)sc2ccccc21	·	·	0.5	·	-3.1	-1.2

Assay outcomes from PubChem BioAssay.
